Screens: PubChem BioAssay, The Scripps Research Institute Molecular Screening Center
PAFAH1B2 inh: PAFAH1B2 enzyme inhibitors, primary screen, biochemical, fluorescence polarization, human | Platelet-activating factor acetylhydrolase IB subunit alpha2 (Homo sapiens), P68402 | recombinant PAFAH1B2, FP-rhodamine activity probe | inhibition, % at 3.39 µM | 1.2% of 340,000 active | AID 492953, 2010;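 active = inhibition above the mean of all tested compounds plus 3 SD, cut at about 24% in these data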;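 note: 0% = enzyme with DMSO and 100% = wells lacking PAFAH1B2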
PAFAH2 FP inh: PAFAH2 enzyme inhibitors, primary screen, biochemical, fluorescence polarization, human. recombinant PAFAH2, FP-rhodamine activity probe. AID 492956, 2010. inhibition, % at 3.39 µM. 0.99% of 340,000 active. Platelet-activating factor acetylhydrolase 2, cytoplasmic (Homo sapiens), Q99487;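 active = inhibition above the mean over all tested compounds plus 3 SD, cut at about 30% in these data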;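 note: inhibitors block probe labeling of enzyme so polarization drops; 0% = enzyme with DMSO and 100% = wells lacking PAFAH2 protein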
PAFAH1B3 FP inh: PAFAH1B3 enzyme inhibitors, primary screen, biochemical, fluorescence polarization, human. recombinant PAFAH1B3, FP-rhodamine probe. inhibition, % at 3.39 µM. 0.28% of 340,000 active;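 active = inhibition above the screen-wide average of all tested compounds plus 3 SD, cut at about 25% in these data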;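 note: 0% = enzyme with DMSO only and 100% = wells lacking PAFAH1B3 protein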
Target sequence (Q15102 whole entry, looked up): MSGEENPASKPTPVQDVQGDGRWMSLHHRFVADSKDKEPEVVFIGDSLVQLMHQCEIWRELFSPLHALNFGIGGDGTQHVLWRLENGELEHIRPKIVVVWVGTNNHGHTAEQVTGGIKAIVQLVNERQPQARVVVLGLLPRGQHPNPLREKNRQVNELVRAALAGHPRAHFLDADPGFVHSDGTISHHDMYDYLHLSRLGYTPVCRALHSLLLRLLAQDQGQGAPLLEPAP
pPAFAH FP inh: pPAFAH enzyme inhibitors, primary screen, biochemical, fluorescence polarization, human | recombinant pPAFAH, FP-rhodamine probe fluorescence polarization | inhibition, % at 3.39 µM | 1.5% of 330,000 active;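 active = inhibition above the mean inhibition across the screen plus 3 SD, cut at about 25% in these data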;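 note: inhibitors block binding of the rhodamine activity-based probe so polarization drops; 0% = enzyme with DMSO and 100% = wells lacking pPAFAH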
Target sequence (Q13093 whole entry, looked up): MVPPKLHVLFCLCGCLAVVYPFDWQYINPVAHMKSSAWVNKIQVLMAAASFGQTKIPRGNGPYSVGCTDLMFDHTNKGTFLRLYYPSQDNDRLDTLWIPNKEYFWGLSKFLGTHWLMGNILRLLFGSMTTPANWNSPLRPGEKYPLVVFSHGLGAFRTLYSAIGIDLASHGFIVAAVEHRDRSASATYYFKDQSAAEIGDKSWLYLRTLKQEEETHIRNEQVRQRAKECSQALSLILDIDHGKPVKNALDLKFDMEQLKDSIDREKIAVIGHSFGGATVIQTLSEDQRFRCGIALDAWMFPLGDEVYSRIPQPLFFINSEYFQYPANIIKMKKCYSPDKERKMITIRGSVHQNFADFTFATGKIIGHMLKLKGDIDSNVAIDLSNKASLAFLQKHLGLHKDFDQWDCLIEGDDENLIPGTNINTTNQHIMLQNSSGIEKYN
PKA-R2B act: activators of PKA-R2B holoenzyme, primary screen, biochemical, fluorescence polarization, Cy5-IP20, human; cAMP-dependent protein kinase catalytic subunit beta (Homo sapiens) + cAMP-dependent …; PKA-R2B holoenzyme dissociation; R2B truncated from residue 108, S112A mutant; 0% DMSO only, 100% 113 µM cGMP; activation, % at 11.4 µM; 0.079% of 340,000 active; AID 504700, 2011;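 active = activation above a cutoff set at the mean over all compounds plus 3 SD, cut at about 18% in these data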;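 note: higher means more holoenzyme dissociation and a rise in polarization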
PKA-R1A act: activators of PKA-R1A holoenzyme, primary screen, biochemical, fluorescence polarization, Cy5-IP20, bovine R1A, mouse PKAc. 0.083% of 340,000 active. PKA-R1A dissociation; scaled: DMSO 0%, 113 µM cGMP 100%. activation, % at 11.4 µM. cAMP-dependent protein kinase type I-alpha regulatory subunit (Bos taurus) + …;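 active = percent activation above the mean of all tested compounds plus 3 SD, cut at about 19% in these data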;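 note: higher means more PKAc released from R1A so a rise in polarization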
Numbers without * were called inactive. Compounds with a hit are over-represented: about 2.6% of the library has one in this group of screens.

Cc1nc2ccccc2c(=O)n1-c1cccc(C(F)(F)F)c1 was read as PAFAH1B2 inh 2, PAFAH2 FP inh -2, PAFAH1B3 FP inh 4, pPAFAH FP inh -1, PKA-R2B act -4 and PKA-R1A act -6.
O=C1NC(=S)N(c2ccc(F)cc2)C(=O)/C1=C\c1ccoc1 was read as PAFAH1B2 inh 9, PAFAH2 FP inh 50*, PAFAH1B3 FP inh 7, PKA-R2B act 7 and PKA-R1A act 1.
Screening Cc1cccc(N2C(=O)NC(=O)/C(=C/c3ccc([N+](=O)[O-])o3)C2=O)c1 returned pPAFAH FP inh 26*.
Screening Cc1cc(C)cc(N2C(=O)NC(=O)/C(=C/c3cccn3-c3ccc(Cl)cc3)C2=O)c1 returned PAFAH1B2 inh 48*, PAFAH2 FP inh 42*, PAFAH1B3 FP inh 4, pPAFAH FP inh 10, PKA-R2B act 2 and PKA-R1A act -6.
For COc1ccc(OC)c(N2C(=O)/C(=C/c3ccco3)C(=O)NC2=S)c1 the results were pPAFAH FP inh 87*.
O=C1NC(=S)N(c2ccc(F)cc2)C(=O)/C1=C/c1ccco1 was read as pPAFAH FP inh 83*.
Screening O=C(O)CC1OCC=C2CN3CCC45c6ccccc6NC4C1C2CC35 (stereo not given) returned PAFAH1B2 inh -1, PAFAH2 FP inh 2, PAFAH1B3 FP inh 0, pPAFAH FP inh -8, PKA-R2B act 2 and PKA-R1A act -8.
`O=C1CC(=O)N(Cc2ccccc2)C(=S)N1` gave PAFAH1B2 inh 31*, PAFAH2 FP inh 3, PAFAH1B3 FP inh -2, pPAFAH FP inh 2, PKA-R2B act -10 and PKA-R1A act -10.
`Cc1ccc(N2C(=O)/C(=C/c3ccc(CN(CCC#N)S(C)(=O)=O)o3)C(=O)NC2=S)cc1C` gave pPAFAH FP inh 32*.
For CN1C(=O)C2C[C@@]3(Br)c4ccccc4N(OOSc4ccccc4)[C@H]3N2C(=O)[C@@H]1Cc1ccccc1 (stereo not given in full) the results were PAFAH1B2 inh -6, PAFAH2 FP inh -5, PAFAH1B3 FP inh 1, pPAFAH FP inh -1, PKA-R2B act -6 and PKA-R1A act -4.
Screening COC(=O)C1=C(c2cccc(C#N)c2)C[C@@H]2CC[C@H]1N2C(=O)NCCCOC(C)C returned PAFAH1B2 inh -2, PAFAH2 FP inh -3, PAFAH1B3 FP inh 0, pPAFAH FP inh -3, PKA-R2B act 7 and PKA-R1A act 3.
`Cn1cc(C(=O)OCC(=O)Nc2ccccc2)c2ccccc21` gave PAFAH1B2 inh 2, PAFAH2 FP inh 85*, PAFAH1B3 FP inh 0, pPAFAH FP inh 29*, PKA-R2B act -8 and PKA-R1A act -8.
Screening O=c1[nH]c(O)c(/C=C2/C=CC(c3cc(Cl)ccc3Cl)=N2)c(=O)[nH]1 returned PAFAH1B2 inh 76*, PAFAH2 FP inh 23, PAFAH1B3 FP inh 48*, pPAFAH FP inh 10, PKA-R2B act -5 and PKA-R1A act 14.
O=P(NC(c1ccccc1)c1ccccc1)(Oc1ccccc1)Oc1ccccc1 was read as PAFAH1B2 inh -3, PAFAH2 FP inh -2, PAFAH1B3 FP inh 1, pPAFAH FP inh 8, PKA-R2B act 13 and PKA-R1A act -4.
Nc1c(C(=O)NCC2CCCO2)c2nc3ccccc3nc2n1Cc1ccco1 (stereo not given) was read as PAFAH1B2 inh 5, PAFAH2 FP inh -4, PAFAH1B3 FP inh -4, pPAFAH FP inh 25*, PKA-R2B act -8 and PKA-R1A act -9.
Screening O=C(COc1ccccc1)N1CCN(CCN2C(=O)c3cccc4cccc(c34)C2=O)CC1 returned PAFAH1B2 inh -1, PAFAH2 FP inh 1, PAFAH1B3 FP inh -7, pPAFAH FP inh 2, PKA-R2B act -15 and PKA-R1A act -8.
`Cc1ccc2c(c1)=NC(=O)/C(=C/c1c(O)[nH]c(=O)[nH]c1=O)C=2` gave PAFAH1B2 inh 33*, PAFAH2 FP inh 3, PAFAH1B3 FP inh 10, pPAFAH FP inh -2, PKA-R2B act -1 and PKA-R1A act -2.
For Cc1cccc(N2C(=O)NC(=O)/C(=C\c3cccn3-c3ccc(Cl)cc3)C2=O)c1 the results were PAFAH1B2 inh 74*, PAFAH2 FP inh 54*, PAFAH1B3 FP inh 8, pPAFAH FP inh 12, PKA-R2B act -6 and PKA-R1A act -2.
`COc1ccc(NC(=O)c2cn(CCC#N)nc2-c2cccc(Br)c2)cc1` gave PAFAH1B2 inh 4, PAFAH2 FP inh 6, PAFAH1B3 FP inh 9, pPAFAH FP inh 6, PKA-R2B act -3 and PKA-R1A act -3.
`CCCN1CCc2cccc3c2[C@H]1Cc1ccc(O)c(O)c1-3` gave PAFAH1B2 inh 3, PAFAH2 FP inh -7, PAFAH1B3 FP inh 16, pPAFAH FP inh 34*, PKA-R2B act -13 and PKA-R1A act -10.
`CCN(CC)P(=O)(Oc1ccccc1)Oc1ccccc1` gave PAFAH1B2 inh 5, PAFAH2 FP inh 9, PAFAH1B3 FP inh 3, pPAFAH FP inh 0, PKA-R2B act 11 and PKA-R1A act 11.
Screening Cc1ccc(/C=C2\C(=O)NC(=S)N(c3cccc(F)c3)C2=O)o1 returned PAFAH1B2 inh 4, PAFAH2 FP inh 14, PAFAH1B3 FP inh 0, pPAFAH FP inh 29*, PKA-R2B act 6 and PKA-R1A act 1.
Screening O=C(/C=C/c1ccc(Cl)cc1)NC(=S)N1C[C@H]2C[C@H](C1)c1cccc(=O)n1C2 returned PAFAH1B2 inh 2, PAFAH2 FP inh 0, PAFAH1B3 FP inh 7, pPAFAH FP inh 6, PKA-R2B act -3 and PKA-R1A act 10.
Screening CCNC(=O)NC(=O)C(C)OC(=O)c1c(C)nn(Cc2ccccc2Cl)c1Cl (stereo not given) returned PAFAH1B2 inh -4, PAFAH2 FP inh -2, PAFAH1B3 FP inh 3, pPAFAH FP inh 7, PKA-R2B act -7 and PKA-R1A act 0.
Screening COc1ccc(OC)c(CC(=O)N(C)C2CCCN(Cc3ccccc3F)C2)c1 (stereo not given) returned PAFAH1B2 inh 1, PAFAH2 FP inh 6, PAFAH1B3 FP inh 8, pPAFAH FP inh -2, PKA-R2B act -9 and PKA-R1A act 3.
O=P(O)(Oc1ccccc1)OC(c1ccccc1)C(F)(F)F (stereo not given) was read as PAFAH1B2 inh 52*, PAFAH2 FP inh 67*, PAFAH1B3 FP inh 0, pPAFAH FP inh -11, PKA-R2B act 8 and PKA-R1A act -6.
Screening CCCNC(=O)c1c(N)n(Cc2ccco2)c2nc3ccccc3nc12 returned pPAFAH FP inh 20.
